Test results taken from PubChem BioAssay (NCI).
About 83,000 compounds went through this panel and 20% of them were active in at least one assay; those are over-represented in the sample as a whole.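 Activity criterion: percent growth below 10, measured after cells in 96-well plates were exposed to a single compound concentration for 48 hours.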 Calls of active or inactive are those of the source.

Columns and labels:
Assay in all cases: NCI-60 one-dose screen, 48 h (100 = growth as untreated, 0 = no growth, -100 = all killed)
Conditions in all cases: 10 µM unless noted
[1] = test system: DU-145 prostate
[2] = test system: K-562 leukemia
[3] = test system: MALME-3M melanoma
[4] = test system: MDA-MB-231 breast
[5] = test system: RXF 393 renal
[6] = test system: SF-268 CNS
[7] = test system: SF-295 CNS
[8] = test system: SF-539 CNS
[9] = test system: UACC-257 melanoma
[10] = test system: M14 melanoma
[11] = test system: HCT-15 colon
[12] = test system: HT29 colon
[13] = test system: SNB-75 CNS
[14] = test system: SNB-19 CNS
[15] = test system: PC-3 prostate
[16] = test system: SK-MEL-5 melanoma
[17] = test system: UACC-62 melanoma
[18] = test system: LOX IMVI melanoma
[19] = test system: SK-MEL-28 melanoma
[20] = test system: U251 CNS

Measured: growth

COc1ccc(-c2cc(C(=O)N=Nc3c(O)[nH]c4ccccc34)no2)cc1
inactive: [1] 104% | [2] 90.7% | [3] 102% | [4] 96.9% | [5] 102% | [6] 99.4% | [7] 102% | [8] 100% | [9] 114% | [10] 101% | [11] 104% | [12] 99.5% | [13] 66.5% | [14] 91.5% | [15] 97.5% | [16] 98.9% | [17] 100% | [18] 99.7% | [19] 109%

CN[C@@]12CC3(C=CC(=O)C=C3)O[C@]1(Cc1ccc(OC)cc1)N(C)C(=O)N2
active: [11] -47.9% | [12] 8.19%
inactive: [1] 101% | [2] 13.1% | [3] 107% | [4] 110% | [5] 50.7% | [6] 96.7% | [7] 109% | [8] 45.3% | [9] 78.8% | [10] 63% | [13] 74.3% | [14] 92.2% | [15] 66.8% | [16] 77.1% | [17] 54.7% | [18] 10.3% | [19] 46.7%

CC(=O)CC(C)(C)c1ccc(Cl)cc1
inactive: [1] 108% | [2] 101% | [3] 108% | [4] 106% | [5] 98% | [6] 95.7% | [7] 101% | [8] 102% | [9] 101% | [10] 96.8% | [11] 101% | [12] 98.1% | [13] 81.9% | [20] 98.7% | [15] 93.6% | [16] 108% | [17] 101% | [18] 97.3% | [19] 115%

COc1c(Cl)cc(Cl)cc1Cl
inactive: [1] 111% | [2] 96.2% | [3] 143% | [4] 92.2% | [5] 121% | [6] 107% | [7] 103% | [8] 111% | [9] 122% | [10] 116% | [11] 116% | [12] 108% | [13] 116% | [14] 103% | [15] 111% | [16] 109% | [17] 100% | [18] 107% | [19] 127%

COc1ccc(-n2c(C)nc3c(c(C)nn3-c3ccccc3)c2=O)cc1
active: [1] 0.999% | [2] 8.9% | [7] 3.34% | [8] -1.28% | [11] 7.97% | [12] -15.6% | [16] -17.1%
inactive: [3] 63.7% | [4] 31.9% | [5] 19.7% | [6] 30.3% | [9] 60% | [10] 10.4% | [13] 26.7% | [14] 60.7% | [15] 26.7% | [17] 51.6% | [18] 16.6% | [19] 67.4%

Cn1c2c(Cl)c(Cl)ccc2c2ccn3c(=O)c4ccccc4nc3c21
inactive: [1] 120% | [2] 109% | [3] 102% | [4] 99.5% | [5] 117% | [6] 105% | [7] 102% | [8] 95.7% | [9] 97% | [10] 101% | [11] 102% | [12] 105% | [13] 91.6% | [20] 100% | [15] 101% | [16] 95.2% | [17] 90.6% | [18] 104% | [19] 117%

C[C@H](CCC(=O)O)[C@H]1CC[C@H]2[C@@H]3CC[C@@H]4/C(=C\c5ccco5)C(=O)/C(=C\c5ccco5)C[C@]4(C)[C@H]3CC[C@]12C
inactive: [1] 66.5% | [2] 30% | [3] 58.1% | [4] 107% | [5] 45.1% | [6] 80.6% | [7] 70.6% | [8] 76.3% | [9] 51.6% | [10] 52.5% | [11] 28.5% | [12] 59.6% | [13] 101% | [14] 79% | [15] 52.6% | [16] 47.4% | [17] 17.2% | [18] 31.6% | [19] 44.3%

CN(C)c1ccc(/C=C(\C#N)c2nc3ccccc3s2)cc1
inactive: [1] 120% | [2] 119% | [3] 111% | [4] 106% | [5] 116% | [6] 102% | [7] 92.9% | [8] 100% | [9] 93.5% | [10] 110% | [11] 106% | [12] 100% | [13] 89.4% | [20] 106% | [15] 105% | [16] 98.4% | [17] 101% | [18] 113% | [19] 119%

COc1ccc(-c2nn(-c3ccccc3)cc2/C=C2\SC(=O)NC2=O)cc1
inactive: [1] 109% | [2] 86.7% | [3] 112% | [4] 84.4% | [5] 114% | [6] 96.9% | [7] 92% | [8] 96.8% | [9] 110% | [10] 102% | [11] 89.4% | [12] 114% | [13] 66.3% | [14] 89.2% | [15] 99.6% | [16] 83.1% | [17] 89.2% | [18] 59% | [19] 112%

OCC1C2C=CC(C2)C1CO (centres undefined)
inactive: [1] 106% | [2] 112% | [3] 105% | [4] 103% | [5] 113% | [6] 106% | [7] 104% | [8] 126% | [9] 101% | [10] 99.9% | [11] 110% | [12] 97.6% | [13] 75.8% | [20] 100% | [15] 79.5% | [16] 130% | [17] 107% | [18] 101% | [19] 107%

CCCNc1nc(SC)nc(-c2cccc(N)c2)c1C#N
inactive: [1] 109% | [2] 96.8% | [3] 98% | [4] 83.1% | [5] 105% | [6] 91.6% | [7] 98.7% | [8] 102% | [9] 111% | [10] 101% | [11] 102% | [12] 116% | [13] 54.5% | [14] 91.6% | [15] 93.6% | [16] 97.2% | [17] 89.4% | [18] 94.1% | [19] 121%

COc1ccc(-c2cc(NC(=O)Nc3ccc(O)cc3)no2)cc1
inactive: [1] 66.7% | [2] 29.2% | [3] 78% | [4] 67.5% | [5] 90.9% | [6] 62.2% | [7] 58.9% | [8] 69.5% | [9] 84.6% | [10] 35.1% | [11] 49.5% | [12] 98.8% | [13] 62.6% | [14] 91.5% | [15] 57.6% | [16] 82.3% | [17] 44.5% | [19] 101%
active: [18] 7.79%

O=S(=O)(Nc1ccc(Cl)cc1Cl)c1ccc(-c2cnc(C3CC3)o2)cc1
active: [1] 8.88% | [5] -10.7% | [7] 1.37% | [8] -13.5% | [12] 1.27% | [13] 5.51% | [16] 8.59%
inactive: [2] 10.9% | [3] 37.7% | [4] 44.2% | [6] 53.6% | [9] 55.4% | [10] 10.8% | [11] 24.3% | [14] 43.6% | [15] 28.1% | [17] 35.3% | [18] 43.3% | [19] 55.3%

O=C1NC(=O)C(CC(=O)n2c(-c3ccccc3)nc3ccccc32)C(=O)N1
inactive: [1] 108% | [2] 106% | [3] 116% | [4] 98.9% | [5] 101% | [6] 99% | [7] 97.3% | [8] 95.1% | [9] 112% | [10] 108% | [11] 100% | [12] 111% | [13] 71.1% | [14] 89.6% | [15] 100% | [16] 101% | [17] 94.3% | [18] 97.2% | [19] 108%

CC(=O)OC1Oc2cc(C)c(C)cc2-c2oc(=O)c(-c3cc4ccc(N(C)C)cc4oc3=O)cc21 (centres undefined)
inactive: [1] 85.8% | [2] 11.4% | [3] 68.1% | [4] 75.8% | [5] 45.9% | [6] 84.8% | [7] 54.9% | [8] 81.4% | [9] 73.4% | [10] 86.7% | [11] 100% | [12] 100% | [13] 69% | [20] 115% | [15] 61.9% | [16] 49.8% | [17] 61.6% | [18] 101% | [19] 115%

CC(C)n1cc2c(N)ncnc2n1
inactive: [1] 128% | [2] 98.5% | [3] 86.3% | [4] 109% | [5] 115% | [6] 106% | [7] 102% | [8] 105% | [9] 121% | [10] 107% | [11] 106% | [12] 101% | [13] 81.6% | [20] 106% | [15] 106% | [16] 108% | [17] 92.9% | [18] 108% | [19] 152%
